Our source for the inhibition values is PubChem BioAssay AID774 (SRMLSC, 2007).

The whole screen tested about 65,000 compounds, of which about 15 (0.02%) were called active.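 The calls were made as follows: active = single-dose screening hits from any of four coupled enzyme assays that gave an IC50 when retested across doses; inconclusive = no clear call, values can overlap the other calls; inactive = the rest.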 These entries were drawn from the full list.

Broadly, the inhibition is the share of the control response that was lost under treatment.

A short description of this assay: inhibitors of PK/LDH coupling enzymes, profiling panel, artefact control, biochemical, MLSMR library (AID 774).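 Also: the DPM-DC format reads NADH fluorescence rather than 340 nm absorbance.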 The note with it: coupled PK/LDH NADH assays, four targets; at 10 µM; hits give high values.
Consider `CC(C)[C@H](NC(=O)Nc1ccc(S(N)(=O)=O)cc1)C(=O)O`, for which the inhibition was 2% (inactive).
As for `C/C(N)=C(\C#N)C(=O)NCCc1ccccn1`, the inhibition was 5% (inactive).
The figure for `O=C(Cn1c(=O)sc2ccccc21)Nc1nc2c(s1)CCCC2` is 5% (inactive).
The figure for `c1ccc2c(c1)OCC(c1nn3cnnc3s1)O2` (stereo unspecified) is 3% (inactive).
The figure for `COc1cccc(-c2cc3nc4c(c(N5CCC6(CC5)OCCO6)n3n2)CCCC4)c1` is 4% (inactive).
For `C=CCc1cccc2cc(C(=O)N3CCN(C(=O)OCC)CC3)c(=O)oc12`, the inhibition was 4% (inactive).
In the case of `CCOC(=O)CC1C(=O)NCCN1C(=O)COc1ccc(Br)cc1C` (stereo unspecified), the inhibition was 4% (inactive).
The figure for `Cc1nn(-c2ccccc2)c2[nH]c(C(F)(F)F)cc(=O)c12` is 3% (inactive).
With `O=[n+]1c2c(n([O-])c3cc(Br)ccc31)CCC2` the figure was 5% (inactive).
Turning to `CC(C)CCNc1nc(N2CCCC2)c2c(c1C#N)CCN(C)C2`, the inhibition is 7% (inactive).
Take `COc1ccc(N2C(=O)CCC(C(=O)Nc3ccccn3)C2c2ccc(OC)c(OC)c2)cc1` (stereo unspecified): the inhibition is 2% (inactive).
The figure for `Cc1ccc(S(=O)(=O)c2nc(NCCCn3ccnc3)sc2Cl)cc1` is 6% (inactive).
With `COc1ccc(N(CC(=O)NC(C)(C)C)C(=O)c2ccco2)cc1`, the inhibition was 1% (inactive).
The figure for `CCOC(=O)c1[nH]c2ccccc2c1N=C(C)N(CC)CC` is 4% (inactive).
In the case of `COc1cccc2c(C)c(C(=O)O)[nH]c12`, the inhibition is 14% (inactive).
With `COCCCNC(=O)c1c(F)c(F)c(F)c(F)c1F` the figure was 5% (inactive); with `O=C(CCn1c(=O)oc2ccccc21)Nc1ccon1`, 5% (inactive).
In the case of `COc1cc(C2C(C(=O)Nc3ccc(F)cc3)=C(C)Nc3nc(CCCO)nn32)cc(OC)c1OC` (stereo unspecified), the inhibition was 9% (inactive).
As for `OCCCN1c2ccccc2Nc2nnc(-c3ccccc3)cc21`, the inhibition was 2% (inactive).
Turning to `C=C1c2cc(CC)ccc2NC(=O)N1c1ccc(C)cc1`, the inhibition is 4% (inactive).
For the compound `CCc1nnc(NC(=O)CCC(=O)O)s1`, the inhibition was 1% (inactive).
As for `COc1cc(-c2nnc(Cn3cc(C(F)(F)F)ccc3=O)o2)cc(OC)c1OC`, the inhibition was 4% (inactive).
With `CCOP1(=O)C=C(C(C)(C)C)OC1c1ccc(F)cc1` (stereo unspecified) the figure was 5% (inactive).
The figure for `CCN(CC)C(=O)CSc1nnc(-c2ccc(S(=O)(=O)NCc3ccccc3Cl)cc2)o1` is 6% (inactive).
With `CCc1c(C)n([O-])c2c([n+]1=O)CCCCC2` the figure was 4% (inactive); with `Cc1noc(NS(=O)(=O)c2ccc(N3CC(O)=C(c4ccccc4)C3=N)cc2)c1C`, 4% (inactive); with `Cn1c(NC(=O)c2ccc3c(c2)OCO3)cc(=O)n(C)c1=O`, 7% (inactive).
As to `COC(=O)Cc1c(C)c2ccc(OCC(=O)NCc3ccc4c(c3)OCO4)cc2oc1=O`, the inhibition is 10% (inactive).
For `O=C(CSc1nc2ncccc2[nH]1)Nc1ccc2c(c1)OCCO2`, the inhibition was 1% (inactive).
With `CNC(=O)CSc1nnnn1-c1ccc(C)cc1C` the figure was 2% (inactive); with `CCC(C(=O)Nc1ncccn1)(C(F)(F)F)C(F)(F)F`, 1% (inactive).
Take `COc1ccc(C2/C(=C(/O)c3ccccc3)C(=O)C(=O)N2c2ncccn2)cc1OC` (stereo unspecified): the inhibition is 1% (inactive).
`O=C(COC(=O)c1ccccc1C(=O)c1ccccc1)c1ccco1`: the inhibition was 4% (inactive).
With `Cc1cc(C)n(C(=O)c2ccc(S(=O)(=O)N3CCCC3)cc2)n1` the figure was 4% (inactive); with `CC1(C)CCCC2=C1CC1C(=O)N(c3ccccc3)C(=O)C1C2` (stereo unspecified), 6% (inactive); with `Cc1ccc2cccc(O)c2[n+]1[O-]`, 10% (inactive).
As to `CCOc1ccccc1-n1c(SCC(=O)N2CCCC2)nnc1-c1ccoc1C`, the inhibition was 4% (inactive).
The figure for `O=C(CN1C(=O)C2C3C=CC(C3)C2C1=O)NCC1COc2ccccc2O1` (stereo unspecified) is 8% (inactive); for `Cn1nnnc1SCc1cc(=O)[nH]c2ccccc12` it is 6% (inactive); for `Cc1cc(OCCN2CCCC2)ccc1C(C)C` it is 14% (inactive).
With `CC1(C)CC(=O)c2sc(N)nc2C1` the figure was 3% (inactive); with `CCOC(=O)C1CCN(C(=O)Cn2cc(C#N)c3ccccc32)CC1`, 5% (inactive).
With `COc1ccc(-c2nn(-c3ccccc3)cc2C(=O)Nc2nc(CC(C)=O)ns2)cc1`, the inhibition was 4% (inactive).
With `CCOC(=O)CCCNC(=O)CN1C(=O)NC(CCc2ccccc2)C1=O` (stereo unspecified) the figure was 5% (inactive).
With `Cc1ccc(CCn2c3c(c4ccccc42)CN(C)CC3)cn1` the figure was 2% (inactive).
As to `CC(C)C1Cc2c(sc3c2c(=O)n(-c2ccccc2)c2nncn32)CO1` (stereo unspecified), the inhibition was 3% (inactive).
With `CN1c2ccccc2-c2nc3ccccc3n2C1c1ccco1` (stereo unspecified) the figure was 6% (inactive); with `C=CCn1c(COc2ccccc2)nnc1SCC(=O)NCC(=O)OCC`, 3% (inactive); with `Cc1cccc(OCC(O)Cn2c(=N)n(CCN3CCOCC3)c3ccccc32)c1` (stereo unspecified), 6% (inactive).
As to `C/C(=C\c1ccco1)C1Nc2cccc3cccc(c23)N1`, the inhibition was 10% (inactive).
The figure for `Cc1cc(NC(=O)Nc2ccccc2)n(-c2ccccc2)n1` is 1% (inactive).
In the case of `COc1ccc(Br)cc1/C=N/n1c(C)nnc1C`, the inhibition was 6% (inactive).
The figure for `O=C(Nc1ccccc1N1CCN(C(=O)c2ccccc2)CC1)c1ccc2c(c1)OCO2` is 4% (inactive); for `C=CCNc1nc(C)nc(OC)n1` it is 3% (inactive); for `CCCCC(CC)C(=O)Nc1ccc(Cl)cn1` (stereo unspecified) it is 5% (inactive).
With `CC(=O)c1c(N2CCOCC2)nc(=S)n(-c2cc(C)ccc2C)c1C`, the inhibition was 5% (inactive).
As to `CC(C)CCn1c(CN(C)Cc2ccccc2)nc2c1c(=O)n(C)c(=O)n2C`, the inhibition was 8% (inactive).
As to `COC(=O)c1ccc(C2CC(=O)Nc3cc(OC)c(OC)cc32)cc1` (stereo unspecified), the inhibition is 9% (inactive).
With `CCOc1ccccc1NC(=O)C1CCC(CNc2c(N3CCOCC3)c(=O)c2=O)CC1` (stereo unspecified) the figure was 7% (inactive).
Regarding `O=C(CSc1ncccn1)NCCc1ccccc1`, the inhibition is 5% (inactive).
Consider `COc1ccc(OC)c(NC(=O)CN2CCN(C(=O)c3ccco3)CC2)c1`, for which the inhibition is 3% (inactive).
The figure for `Cc1cccc(C)c1NC(=O)CCCSc1nnc(-c2ccco2)n1-c1ccccc1` is 3% (inactive); for `CCOC(=O)c1c(C(C#N)C#N)cc(C)nc1C` it is 7% (inactive).
With `Cc1cc(C)c(C(=O)CN2C(=O)CCC2=O)cc1C`, the inhibition was 5% (inactive).
On to `Oc1c(C(c2ccco2)N2CCC3(CC2)OCCO3)sc2ncnn12` (stereo unspecified), for which the inhibition was 3% (inactive).
The figure for `CCOC(=O)c1cc2cc(-c3c(C(=O)OCC)oc4cc(O)cc(O)c4c3=O)ccc2o1` is 3% (inactive).
